Results filed as inconclusive are left out. Unmarked numbers belong to inactive results. The source made the active and inactive calls. Calls follow the shape of the dose curve; as a rule, active = well fitted cell-killing curve with a large enough effect; inconclusive = small, poorly fitted or top-dose-only effect; inactive = flat fitted curve, though single readings scatter.
Assay: Cell Viability - LYMP1-002 - Assay at 40 hr (AID 994); also: nearly all actives have a fitted effect of over 60% in size;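 as to viability change, negative = cytotoxic: 0% = DMSO only and full inhibition = 92 µM tetraoctylammonium bromide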
Conditions: LYMP1-002 lymphoblastoid cell viability; series mostly up to 92.2 µM; viability change, negative = cytotoxic: at the top concentration
Description: NIH Chemical Genomics Center [NCGC]
NIH Molecular Libraries Screening Centers Network [MLSCN]
National Institutes of Environmental Health Sciences [NIEHS]
National Toxicology Program [NTP]
We have developed a 1536-well cell-based assay for quantitative high throughput screening (qHTS) against a number of cell lines to determine in vitro cytotoxicity of small molecules. This particular assay uses a human lymphoblastoid cell line (LYMP1-002) purchased from Coriell Institute for Medical Research.
NCGC Assay Protocol Summary:
The CellTiter-Glo luminescent cell viability assay (Promega) is a homogeneous method to measure the number of viable cells in culture. The end point readout of this assay is based on quantitation of intracellular ATP, an indicator of metabolic activity, using the luciferase reaction. Luciferase catalyzes the oxidation of beetle Luciferin to oxyluciferin and light in the presence of ATP. The luminescent signal is proportional to amount of ATP present.
Using the CellTiter-Glo luminescent cell viability assay, the amount of cellular ATP was measured in the lymphoblastoid cell line with complete culture medium following compound treatment for 40 hours. The assay was performed in opaque white Kalypsys 1536-well plates. In the screen, tetraoctylammonium bromide was used as positive control. Library compounds were measured for their ability to cause acute toxicity in the cell line, as reflected by a decrease in intracellular ATP levels, in a concentration-dependent manner. […] AC50 values were determined from concentration-response data modeled with the standard Hill equation.
qHTS protocol for CellTiter Glo lymphoblastoid cellular assay
[Step] [Parameter] [Value] [Description]
1. Reagent; 5 uL; 2500 lymphoblastoid cells/well
2. Time; 5 hr; 37 C incubation
4. Controls; 23 nL; Tetraoctylammonium bromide 6.4pM to 92 uM
5. Time; 40 hr; 37 C incubation
6. Reagent; 5 uL; CellTiter Glo reagent
7. Time; 30 min; Room Temperature
8. Detection; Luminescence; Viewlux plate reader
Keywords: cell viability, cytotoxicity, lymphoblastoid cell line, luminescence, NTPHTS, NTPHTS_NCGC, NIEHS, DSSTox, MLSMR, MLSCN, NIH Roadmap, qHTS, NCGC
Potency is read from the fitted curve at half-maximal effect.

Going from `CC(=O)c1ccc(S(=O)(=O)NC(=O)NC2CCCCC2)cc1` to `CCCNC(=O)NS(=O)(=O)c1ccc(Cl)cc1`, the “viability change, negative = cytotoxic” value rises from -11.6% to -5.21%.

Going from `O=c1c(O)c(-c2ccc(O)cc2)oc2cc(O)cc(O)c12` to `O=c1c(-c2ccc(O)cc2)coc2cc(O)ccc12`, the “viability change, negative = cytotoxic” value falls from -18.7% to -28.1%.

First: CC(=O)O[C@]1(C(C)=O)CC[C@H]2[C@@H]3C=C(Cl)C4=CC(=O)[C@@H]5C[C@@H]5[C@]4(C)[C@H]3CC[C@@]21C
Second: CCn1cc(C(=O)O)c(=O)c2ccc(C)nc21
The “viability change, negative = cytotoxic” value of the first is lower: -22.3% for the first, -0.881% for the second.

First: O=C(O)c1cc(O)c2c(c1)C(=O)c1cccc(O)c1C2=O
Second: O=C(O)Cc1cccc2ccccc12
The “viability change, negative = cytotoxic” value of the first is higher: -2.56% for the first, -6.23% for the second.

Compared with `O=C1NC(=O)C(c2ccccc2)(c2ccccc2)N1`, `CCCCC1C(=O)N(c2ccccc2)N(c2ccccc2)C1=O` is lower in “viability change, negative = cytotoxic” value: -1.74% for the first, -3.09% for the second.

Going from `CN(C)CCC(c1ccccc1)c1ccccn1` (centres undefined) to `O=c1[nH]cnc2c1ncn2[C@H]1CC[C@@H](CO)O1`, the “viability change, negative = cytotoxic” value rises from -8.01% to 3.19%.

In the case of `CC/C(=C(\c1ccccc1)c1ccc(OCCN(C)C)cc1)c1ccccc1`, the Potency is reported as 50.1 µM (active).
With `CC1=C(/C=C/C(C)=C/C=C/C(C)=C/C(=O)Nc2ccc(O)cc2)C(C)(C)CCC1` the Potency was 50.1 µM (active).
